The target of assay [1] is T1, Protein deacetylase HDAC6 (Homo sapiens) (UniProt Q9UBN7).
T1 sequence (whole entry): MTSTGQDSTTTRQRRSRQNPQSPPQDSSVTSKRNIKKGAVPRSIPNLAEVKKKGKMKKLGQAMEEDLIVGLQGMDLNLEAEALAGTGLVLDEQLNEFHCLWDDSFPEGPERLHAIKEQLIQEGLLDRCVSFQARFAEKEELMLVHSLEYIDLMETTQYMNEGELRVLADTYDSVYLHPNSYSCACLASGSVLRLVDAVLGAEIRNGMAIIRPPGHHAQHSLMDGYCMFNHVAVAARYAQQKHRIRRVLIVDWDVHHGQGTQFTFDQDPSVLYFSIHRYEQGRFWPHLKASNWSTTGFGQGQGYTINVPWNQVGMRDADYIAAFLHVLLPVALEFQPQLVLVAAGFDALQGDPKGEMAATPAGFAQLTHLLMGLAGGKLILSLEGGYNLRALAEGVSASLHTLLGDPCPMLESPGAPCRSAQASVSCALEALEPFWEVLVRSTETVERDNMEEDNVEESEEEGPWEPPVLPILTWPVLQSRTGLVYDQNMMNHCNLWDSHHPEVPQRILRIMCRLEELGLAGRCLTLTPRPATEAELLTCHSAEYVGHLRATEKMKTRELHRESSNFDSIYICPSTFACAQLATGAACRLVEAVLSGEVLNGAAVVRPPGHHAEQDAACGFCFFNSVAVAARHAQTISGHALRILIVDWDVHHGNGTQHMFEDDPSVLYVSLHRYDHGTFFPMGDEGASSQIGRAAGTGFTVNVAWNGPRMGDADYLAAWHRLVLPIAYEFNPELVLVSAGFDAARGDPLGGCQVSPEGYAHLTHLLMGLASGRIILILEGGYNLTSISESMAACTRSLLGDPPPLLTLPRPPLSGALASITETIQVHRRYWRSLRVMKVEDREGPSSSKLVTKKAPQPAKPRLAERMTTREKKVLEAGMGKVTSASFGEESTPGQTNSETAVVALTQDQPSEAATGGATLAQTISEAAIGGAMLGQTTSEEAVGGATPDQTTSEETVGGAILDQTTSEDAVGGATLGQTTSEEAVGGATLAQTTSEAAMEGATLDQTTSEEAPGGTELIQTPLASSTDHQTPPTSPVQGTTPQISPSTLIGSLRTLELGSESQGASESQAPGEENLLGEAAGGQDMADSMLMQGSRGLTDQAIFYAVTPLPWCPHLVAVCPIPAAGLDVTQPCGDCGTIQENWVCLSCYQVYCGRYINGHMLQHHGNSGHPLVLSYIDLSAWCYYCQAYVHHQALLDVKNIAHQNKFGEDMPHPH
Conditions: at 10 µM.

Assay [2] has as its target Protein deacetylase HDAC6 (Homo sapiens) (UniProt Q9UBN7). The conditions noted are these: at 10 µM. This is another data set of the same source.

Screen size: about 5,600 compounds; about 390 (7%) showed an effect of 50% or more. The sample as a whole holds a higher share of strong results than the screen did. Non-standard residues stand in square brackets, D forms with d. Residues, ends and D or L forms follow the SMILES beside them. αMeP = C[C@@]1(C(=O)O)CCCN1

For orientation: inhibition means the change of the read-out against control, counted positive when it falls. In the case of `CCCC(=O)Nc1ncnc2c1ncn2C1O[C@@H]2COP(=O)(O)O[C@H]2[C@H]1OC(=O)CCC` (stereo partly specified), the inhibition in assay [1] worked out at 3.41%.

In the case of `O=c1c(O)c(-c2ccc(O)cc2)oc2cc(O)cc(O)c12`, the inhibition in assay [1] stood at 98.8%.

Take `Cn1nc(-c2cccc(F)c2)n(C)c1=S`: the inhibition in assay [1] was 17.9%.

TEPRENONE, CHEMBL5314356: the inhibition in assay [2] is 27.9%.

For `CC1(C)CCC(C)(C)c2cc(NC(=O)c3ccc(C(=O)O)cc3)ccc21`, in assay [1], the inhibition is 17.1%.

As for `N=C1NC(=O)/C(=C/c2ccc(O)cc2)S1`, the inhibition in assay [1] is 28.8%.

Consider `CC(=O)O[C@]1(C(C)=O)CC[C@H]2[C@@H]3CCC4=CC(=O)CCC4=C3[C@@H](c3ccc(N(C)C)cc3)C[C@@]21C`, for which the inhibition in assay [1] was 7.8%.

Consider `Cc1c(Cl)cccc1Nc1ccccc1C(=O)O`, for which the inhibition in assay [1] is 32.3%.

On to `Nc1c2c(nc3c1CCC3)CCCC2`, for which the inhibition in assay [1] was 13%.

For the molecule `CN(C)CCOC1=Cc2ccccc2Sc2ccc(Cl)cc21`, in assay [1], the inhibition stood at 96.6%.

As to `O=C(NC1CCNCC1)c1n[nH]cc1NC(=O)c1c(Cl)cccc1Cl`, the inhibition in assay [1] is 42.4%.

On to `COc1cc(NS(C)(=O)=O)ccc1Nc1c2ccccc2nc2ccccc12`, for which, in assay [1], the inhibition came out at 76.6%.

As to `O=C(c1ccc(C(=O)N2CCC(N3CCCC3)CC2)c(Nc2ccccc2)c1)N1CCC(N2CCCC2)CC1`, the inhibition in assay [1] was 28.5%.

For the molecule `CC(C)C(C(=O)Nc1nccs1)c1ccc(Cl)cc1` (stereo unspecified), in assay [1], the inhibition worked out at 10.4%.

As for `O=c1ccc2cc3ccoc3cc2o1`, in assay [1], the inhibition was 17.5%.

Take `COc1ccc([C@@H]2CC(=O)c3c(O)cc(O)cc3O2)cc1O`: in assay [1], the inhibition stood at 94.9%.

Consider `C#CCN1C(C)=C(C(=O)OC)C(c2cccc([N+](=O)[O-])c2)C(C(=O)OCC)=C1C` (stereo unspecified), for which, in assay [1], the inhibition amounted to -1.94%.

`CC(=C\c1ccc(Cl)cc1)/C(C)=N/O`: in assay [1], the inhibition is 2.85%.

Take `FC(F)(F)c1cccc(-c2noc(-c3cc(-c4ccccc4)c(C(F)(F)F)s3)n2)c1`: the inhibition in assay [1] was found to be 18.5%.

Regarding `NC(=O)C1=CN([C@@H]2O[C@H](COP(=O)(O)OP(=O)(O)OC[C@H]3O[C@@H](n4cnc5c(N)ncnc54)[C@H](O)[C@@H]3O)[C@@H](O)[C@H]2O)C=CC1`, the inhibition in assay [1] is 4.98%.

With `CSc1cc2c(cc1C(F)(F)F)N(C(=O)Nc1cccnc1)CC2`, the inhibition in assay [1] came out at 19.3%.

For `O=c1c2c(c1=O)N(CCP(=O)(O)O)CCCN2`, in assay [1], the inhibition came to 12.1%.

Take `Nc1ncnc2c1nc(Br)n2[C@@H]1O[C@@H]2COP(=O)(O)O[C@H]2[C@H]1O`: the inhibition in assay [1] turned out to be 4.67%.

In the case of `COc1nccnc1NS(=O)(=O)c1ccc(N)cc1`, the inhibition in assay [1] turned out to be 34.6%.

As for `NC(CC(F)C(=O)O)C(=O)O` (racemic), the inhibition in assay [1] is 38.9%.

With `COc1ccccc1OC(=O)C(C)c1ccc(CC(C)C)cc1` (stereo unspecified), the inhibition in assay [1] was 10.7%.

Take `CCCCC1=NC2(CCCC2)C(=O)N1Cc1ccc(-c2ccccc2-c2nnn[nH]2)cc1`: the inhibition in assay [1] is -8.81%.

Regarding `CSc1ccc(C(=O)/C=C/c2cc(C)c(OC(C)(C)C(=O)O)c(C)c2)cc1`, the inhibition in assay [1] came out at -7.51%.

As for `C=C[C@@](C)(/C=C/c1ccc(O)cc1)CCC=C(C)C`, the inhibition in assay [1] was found to be 38.3%.

Regarding `S=C(NCCc1ccccn1)Nc1ccc(Br)cn1`, in assay [1], the inhibition came to 8.48%.

Consider `Nc1nnc(Sc2ncc([N+](=O)[O-])s2)s1`, for which, in assay [1], the inhibition is 34.9%.

As to `Nc1nccc(/C=C/c2ccccc2)n1`, the inhibition in assay [1] came out at 99.6%.

For the molecule `C=CC1=C(C)c2cc3[nH]c(cc4nc(cc5[nH]c(cc1n2)c(C)c5CCC(=O)O)C(CCC(=O)O)=C4C)c(C)c3C=C`, in assay [1], the inhibition is 21.1%.

`CCCCCCCCCCCCCCCCCCCCCCCCCCCCO`: the inhibition in assay [1] is 3.55%.

In the case of `O=C(NCCS(=O)(=O)c1ccc(C(F)(F)F)cn1)c1ccc(Cl)cc1`, the inhibition in assay [1] is -5.62%.

Take `O=C(O)CCN(O)C(=O)CCCCCCCCC1CC1`: the inhibition in assay [1] worked out at 37.2%.

Turning to `c1ccc(-c2ccc(CNc3nc(-c4ccccn4)nnc3-c3ccccc3)cc2)cc1`, in assay [1], the inhibition was determined as 58.9%.

In the case of `CCC(=N\O)/C(C)=C/c1ccc(F)cc1`, in assay [1], the inhibition amounted to 47.7%.

For the molecule `CCOC(=O)c1ncc2[nH]c3cccc(OC(C)C)c3c2c1C`, in assay [1], the inhibition is -0.9%.

For the molecule `COc1cc(/C=C/C(=O)CC(=O)/C=C/c2ccc(O)c(OC)c2)ccc1O`, the inhibition in assay [1] was 38.8%.

`C[C@@]1(C(=O)N[C@@H](CCC(=O)O)C(=O)O)CCCN1C(=O)CN` (H-Gly-[αMeP]-Glu-OH): the inhibition in assay [1] is -8.16%.

`NC(C(=O)O)c1ccc(C(=O)O)c(C(=O)O)c1` (racemic): in assay [1], the inhibition was 1.97%.

As for `CN(C)c1ccc(/C=C2\C(=O)Nc3ccccc32)cc1`, in assay [1], the inhibition came out at 101%.

As to `O[C@@H]1CO[C@H]2[C@@H]1OC[C@@H]2O`, in assay [1], the inhibition came to 0.18%.

Take `O=c1c(O)c(-c2ccc(O)c(O)c2)oc2cc(O)ccc12`: in assay [1], the inhibition turned out to be 97.4%.

Take `CN1CCN(C2=Cc3ccccc3Oc3ccc(Cl)cc32)CC1`: the inhibition in assay [1] is 2.47%.

In the case of `NC1(c2ccc(-c3nc4ccn5c(=O)[nH]nc5c4cc3-c3ccccc3)cc2)CCC1`, the inhibition in assay [1] worked out at 12.5%.

In the case of `COC(=O)C1=C(C)NC(C)=C(C(=O)OCCSc2ccccc2)C1C` (stereo unspecified), in assay [1], the inhibition worked out at -9.24%.

Consider `CN(C)CCC=C1c2ccccc2C=Cc2ccccc21`, for which the inhibition in assay [1] is 63.9%.

With `CCCCCCCN(CC)CCCC(O)c1ccc(NS(C)(=O)=O)cc1` (stereo unspecified), the inhibition in assay [1] was determined as 30.4%.

In the case of `COc1cccc(CCc2ccccc2OCC(CN(C)C)OC(=O)CCC(=O)O)c1` (stereo unspecified), in assay [1], the inhibition stood at -7%.

The values are drawn from ChEMBL document CHEMBL4808148, “HDAC6 screening dataset using tau-based substrate in an enzymatic assay yields selective inhibitors and activators” (2021).
